Columns and labels:
Assay in all cases: log2 ratio of Biotin-Ahx-Ub-VS probe labelling (fragment/DMSO); higher = less target engagement (more negative = stronger competition), active = hit call of the paper (q ≤ 0.05, log2 ratio ≤ -1)
Conditions in all cases: compound concentration: 200 uM; treatment time: 3 h
ALG13 = biological target: T1, ALG13 (UniProt Q9NP73)
T1 sequence (whole entry): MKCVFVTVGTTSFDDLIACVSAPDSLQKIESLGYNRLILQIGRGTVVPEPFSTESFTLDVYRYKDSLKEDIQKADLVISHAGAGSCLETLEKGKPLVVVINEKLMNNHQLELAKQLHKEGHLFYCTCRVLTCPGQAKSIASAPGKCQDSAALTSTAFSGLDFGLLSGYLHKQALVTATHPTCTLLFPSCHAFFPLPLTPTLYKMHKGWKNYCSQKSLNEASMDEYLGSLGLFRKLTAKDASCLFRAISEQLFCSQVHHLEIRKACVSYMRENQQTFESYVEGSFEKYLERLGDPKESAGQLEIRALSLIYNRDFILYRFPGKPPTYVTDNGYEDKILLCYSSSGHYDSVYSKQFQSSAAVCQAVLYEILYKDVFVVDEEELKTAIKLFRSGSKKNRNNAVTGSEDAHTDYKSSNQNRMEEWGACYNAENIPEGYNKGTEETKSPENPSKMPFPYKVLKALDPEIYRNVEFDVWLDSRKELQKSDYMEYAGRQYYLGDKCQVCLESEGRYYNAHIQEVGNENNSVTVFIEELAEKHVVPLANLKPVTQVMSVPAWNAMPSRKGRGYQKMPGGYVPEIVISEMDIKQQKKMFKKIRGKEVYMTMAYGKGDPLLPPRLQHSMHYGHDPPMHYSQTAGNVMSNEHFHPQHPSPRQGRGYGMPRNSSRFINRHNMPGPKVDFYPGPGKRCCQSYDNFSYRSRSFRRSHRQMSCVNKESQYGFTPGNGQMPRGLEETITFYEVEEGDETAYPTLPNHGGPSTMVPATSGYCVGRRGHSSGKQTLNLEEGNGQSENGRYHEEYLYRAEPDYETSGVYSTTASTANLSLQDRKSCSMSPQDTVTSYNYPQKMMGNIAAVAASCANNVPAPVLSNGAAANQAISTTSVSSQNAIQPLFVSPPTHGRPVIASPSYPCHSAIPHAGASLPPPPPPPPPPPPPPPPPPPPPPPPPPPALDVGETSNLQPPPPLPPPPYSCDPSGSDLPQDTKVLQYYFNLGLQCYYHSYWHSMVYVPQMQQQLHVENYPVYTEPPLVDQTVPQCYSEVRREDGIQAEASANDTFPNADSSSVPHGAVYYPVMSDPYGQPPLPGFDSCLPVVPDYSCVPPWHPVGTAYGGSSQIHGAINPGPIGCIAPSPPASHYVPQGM
Summary of the method: (§1)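 Lysate from HEK293T cells, 495 µg per sample in Tris/CHAPS/IGEPAL buffer with protease inhibitors, was treated for 3 h in triplicate with fragment at 200 µM or vehicle. Biotin-Ahx-Ub-VS was next added at 0.5 µM final for 1 h. The labelled DUBs were enriched with NeutrAvidin, digested with LysC and trypsin, and run by diaPASEF LC-MS/MS, with values given as average log2 fragment/vehicle ratios by unpaired t-test on global-median-normalised Spectronaut quantities of proteins with ≥2 unique peptides.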

ATXN3 = ATXN3 (UniProt P54252)
Chain of ATXN3 (P54252 whole entry): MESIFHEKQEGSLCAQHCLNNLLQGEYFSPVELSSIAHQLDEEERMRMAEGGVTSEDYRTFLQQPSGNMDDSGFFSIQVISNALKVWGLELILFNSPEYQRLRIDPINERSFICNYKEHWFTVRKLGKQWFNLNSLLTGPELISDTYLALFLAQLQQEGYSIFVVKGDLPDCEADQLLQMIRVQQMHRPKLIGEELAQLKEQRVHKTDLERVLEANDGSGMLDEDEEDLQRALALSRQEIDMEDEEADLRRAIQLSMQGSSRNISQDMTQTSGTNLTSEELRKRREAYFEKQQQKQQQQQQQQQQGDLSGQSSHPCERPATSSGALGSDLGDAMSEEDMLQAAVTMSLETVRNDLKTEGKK
Summary of the method: as §1

BAP1 = biological target: T2, BAP1 (UniProt Q92560)
T2 sequence (whole entry): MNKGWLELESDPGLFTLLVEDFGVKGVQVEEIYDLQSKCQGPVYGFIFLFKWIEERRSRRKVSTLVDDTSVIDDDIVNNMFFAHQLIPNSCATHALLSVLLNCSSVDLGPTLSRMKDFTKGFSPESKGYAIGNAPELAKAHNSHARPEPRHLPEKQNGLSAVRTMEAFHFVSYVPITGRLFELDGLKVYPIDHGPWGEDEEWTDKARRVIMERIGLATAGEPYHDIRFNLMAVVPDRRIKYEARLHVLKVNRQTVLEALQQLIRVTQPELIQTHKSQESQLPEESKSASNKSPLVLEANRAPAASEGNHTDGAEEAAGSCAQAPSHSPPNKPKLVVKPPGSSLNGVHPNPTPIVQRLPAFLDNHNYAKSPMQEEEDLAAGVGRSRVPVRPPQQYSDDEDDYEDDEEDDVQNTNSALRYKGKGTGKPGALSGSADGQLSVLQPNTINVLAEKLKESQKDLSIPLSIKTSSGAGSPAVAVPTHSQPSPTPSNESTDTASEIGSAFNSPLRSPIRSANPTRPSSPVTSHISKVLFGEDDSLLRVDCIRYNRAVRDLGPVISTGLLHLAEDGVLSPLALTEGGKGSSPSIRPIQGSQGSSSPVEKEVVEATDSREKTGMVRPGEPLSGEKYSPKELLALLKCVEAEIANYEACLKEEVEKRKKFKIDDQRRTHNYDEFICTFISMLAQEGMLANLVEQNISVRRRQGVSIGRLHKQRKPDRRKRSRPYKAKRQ
Summary of the method: as §1

EIF3F = EIF3F (UniProt O00303)
Chain of EIF3F (O00303 whole entry): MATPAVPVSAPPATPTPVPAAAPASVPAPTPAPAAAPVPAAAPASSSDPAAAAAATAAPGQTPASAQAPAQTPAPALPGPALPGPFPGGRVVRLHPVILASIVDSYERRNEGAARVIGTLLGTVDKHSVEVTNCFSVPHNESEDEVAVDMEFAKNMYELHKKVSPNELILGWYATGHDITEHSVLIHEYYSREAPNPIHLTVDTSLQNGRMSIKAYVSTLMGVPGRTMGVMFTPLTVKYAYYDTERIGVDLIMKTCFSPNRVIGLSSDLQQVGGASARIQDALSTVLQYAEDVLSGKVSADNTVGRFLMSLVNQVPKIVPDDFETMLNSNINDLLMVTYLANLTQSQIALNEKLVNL
Summary of the method: as §1

EIF3H = EIF3H (UniProt O15372)
Chain of EIF3H (O15372 whole entry): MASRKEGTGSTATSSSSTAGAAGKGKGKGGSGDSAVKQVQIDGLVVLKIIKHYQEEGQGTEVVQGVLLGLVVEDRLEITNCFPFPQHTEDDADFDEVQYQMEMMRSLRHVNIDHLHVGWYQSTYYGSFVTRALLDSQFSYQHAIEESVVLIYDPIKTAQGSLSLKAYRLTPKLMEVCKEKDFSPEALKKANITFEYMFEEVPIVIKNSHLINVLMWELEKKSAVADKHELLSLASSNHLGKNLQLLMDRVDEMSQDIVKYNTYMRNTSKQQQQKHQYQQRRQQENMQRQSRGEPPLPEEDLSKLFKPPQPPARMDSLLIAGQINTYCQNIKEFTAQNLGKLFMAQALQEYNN
Summary of the method: as §1

FAM105A = biological target: T3, FAM105A (UniProt Q9NUU6)
T3 sequence (whole entry): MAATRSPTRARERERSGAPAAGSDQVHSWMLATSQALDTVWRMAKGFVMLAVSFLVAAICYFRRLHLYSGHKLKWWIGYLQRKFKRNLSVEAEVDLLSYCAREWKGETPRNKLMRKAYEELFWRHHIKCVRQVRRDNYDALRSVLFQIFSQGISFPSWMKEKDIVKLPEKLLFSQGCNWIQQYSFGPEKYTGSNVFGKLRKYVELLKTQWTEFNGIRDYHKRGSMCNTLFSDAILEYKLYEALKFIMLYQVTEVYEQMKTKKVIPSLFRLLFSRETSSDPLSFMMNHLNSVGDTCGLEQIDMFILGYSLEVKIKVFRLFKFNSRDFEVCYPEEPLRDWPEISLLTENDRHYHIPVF
Summary of the method: as §1

OTUB1 = OTUB1 (UniProt Q96FW1)
Chain of OTUB1 (Q96FW1 whole entry): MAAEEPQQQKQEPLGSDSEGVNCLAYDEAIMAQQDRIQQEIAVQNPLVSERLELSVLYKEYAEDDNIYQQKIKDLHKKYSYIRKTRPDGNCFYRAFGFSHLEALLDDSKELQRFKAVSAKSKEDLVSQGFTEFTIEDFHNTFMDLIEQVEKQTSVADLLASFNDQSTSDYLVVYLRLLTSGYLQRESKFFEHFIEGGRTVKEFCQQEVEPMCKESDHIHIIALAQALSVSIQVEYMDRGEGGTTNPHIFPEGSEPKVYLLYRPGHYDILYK
Summary of the method: as §1

OTUD4 = biological target: T4, OTUD4 (UniProt Q01804)
T4 sequence (whole entry): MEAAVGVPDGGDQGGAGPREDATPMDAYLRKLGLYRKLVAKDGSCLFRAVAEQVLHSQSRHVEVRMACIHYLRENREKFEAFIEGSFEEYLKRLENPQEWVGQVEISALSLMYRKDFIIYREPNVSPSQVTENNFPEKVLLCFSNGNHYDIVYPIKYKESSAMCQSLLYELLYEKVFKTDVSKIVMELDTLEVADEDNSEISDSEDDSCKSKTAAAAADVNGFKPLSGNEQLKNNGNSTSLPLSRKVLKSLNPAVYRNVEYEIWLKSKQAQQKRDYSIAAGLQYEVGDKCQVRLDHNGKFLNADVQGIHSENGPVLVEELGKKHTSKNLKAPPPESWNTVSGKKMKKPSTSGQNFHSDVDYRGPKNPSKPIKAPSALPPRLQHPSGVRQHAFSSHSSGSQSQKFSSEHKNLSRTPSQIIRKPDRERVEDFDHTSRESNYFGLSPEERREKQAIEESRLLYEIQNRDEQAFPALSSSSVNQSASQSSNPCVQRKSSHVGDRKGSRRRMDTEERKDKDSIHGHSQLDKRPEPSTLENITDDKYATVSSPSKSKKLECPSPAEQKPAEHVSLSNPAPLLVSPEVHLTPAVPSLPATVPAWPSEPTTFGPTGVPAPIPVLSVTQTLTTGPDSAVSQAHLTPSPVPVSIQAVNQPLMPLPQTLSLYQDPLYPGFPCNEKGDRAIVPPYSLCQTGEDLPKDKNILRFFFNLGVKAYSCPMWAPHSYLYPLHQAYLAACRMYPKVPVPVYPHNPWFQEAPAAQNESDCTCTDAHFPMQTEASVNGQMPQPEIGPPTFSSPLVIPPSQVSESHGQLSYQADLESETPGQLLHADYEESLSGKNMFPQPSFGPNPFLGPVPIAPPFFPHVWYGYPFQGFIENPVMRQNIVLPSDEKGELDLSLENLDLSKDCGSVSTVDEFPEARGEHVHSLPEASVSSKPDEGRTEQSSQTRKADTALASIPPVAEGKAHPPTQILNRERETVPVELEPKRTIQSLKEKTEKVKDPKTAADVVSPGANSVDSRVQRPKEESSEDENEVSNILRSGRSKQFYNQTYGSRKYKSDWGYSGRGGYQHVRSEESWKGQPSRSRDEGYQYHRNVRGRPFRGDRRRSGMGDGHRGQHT
Summary of the method: as §1

OTUD5 = biological target: T5, OTUD5 (UniProt Q96G74)
T5 sequence (whole entry): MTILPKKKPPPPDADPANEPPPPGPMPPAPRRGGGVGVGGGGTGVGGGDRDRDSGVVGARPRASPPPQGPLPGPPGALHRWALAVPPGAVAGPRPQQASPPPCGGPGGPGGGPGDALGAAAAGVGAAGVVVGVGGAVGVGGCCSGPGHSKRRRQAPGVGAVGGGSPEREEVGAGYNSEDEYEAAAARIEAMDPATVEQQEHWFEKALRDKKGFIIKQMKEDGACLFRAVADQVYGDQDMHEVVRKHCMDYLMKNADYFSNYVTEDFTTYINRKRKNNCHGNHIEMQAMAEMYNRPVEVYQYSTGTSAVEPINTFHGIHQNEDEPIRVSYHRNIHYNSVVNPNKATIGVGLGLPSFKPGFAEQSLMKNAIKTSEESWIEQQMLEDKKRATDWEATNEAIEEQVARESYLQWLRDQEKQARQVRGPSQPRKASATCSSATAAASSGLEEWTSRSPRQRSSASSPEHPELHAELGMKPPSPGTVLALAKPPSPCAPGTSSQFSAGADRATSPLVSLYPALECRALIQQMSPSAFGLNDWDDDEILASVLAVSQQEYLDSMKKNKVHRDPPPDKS
Summary of the method: as §1

Measured: log2 ratio of Biotin-Ahx-Ub-VS probe labelling

Cc1cccc2nc(CCNC(=O)CCl)cn12.Cl
inactive: ALG13 -0.496 | ATXN3 -0.436 | BAP1 -0.904 | EIF3F -0.438 | EIF3H -0.726 | FAM105A -0.0367 | OTUB1 -0.236 | OTUD4 -0.21 | OTUD5 -0.495
